Dicer inh: inhibitors of Dicer pre-microRNA processing, primary screen, biochemical, cat-ELCCA, chemiluminescence | AID 1347074, 2019 | cat-ELCCA pre-miR-21 Dicer processing; stronger effect = higher value | z-score at 25 µM | 6% of 47,000 active | Endoribonuclease Dicer (Homo sapiens), Q9UPY3; in the data active = z-score above about 3, passing the limit was not always enough;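 note: plate controls were vehicle for no effect and no enzyme for full effect; higher signal means more uncleaved substrate so more Dicer inhibition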
An asterisk follows results filed as active. Only a selection was taken, and hits are over-represented in it overall.

SMILES | Dicer inh
c1ccc2c(c1)ncn2CN1CCCCC1 | 1.38
COc1ccc(OC(=O)c2cc3ccccc3o2)cc1 | 4.74*
C=CCNc1oc(-c2ccc(F)cc2)nc1C#N | -0.55
OCCN(CCO)c1ncnc2c1sc1nc(N3CCOCC3)c3c(c12)CCCC3 | -0.37
Nc1ccc(-c2nc3ccc(C(=O)O)cc3[nH]2)cc1 | -0.84
Cc1ccccc1NC(=S)N1CCCCC1C (stereo not given) | 3.43*
Nc1ccc(S(=O)(=O)c2ccc(N)cc2)cc1 | 1.48
Cc1ccccc1C1CC(=O)Nc2nc(N)[nH]c(=O)c21 (stereo not given) | -1.51
CCc1cc(C(=O)c2ccc(OC)cc2)c(NC(=O)COc2ccc(Cl)cc2Cl)s1 | 0.37
O=C(O)CC(CC(=O)O)c1ccc(Cl)cc1 | 1.28
CSc1ccccc1NC(=O)Cn1cnc([N+](=O)[O-])n1 | -0.09
O=c1cc(CSC(=S)N2CCSCC2)c2ccccc2[nH]1 | -0.65
CSc1nnc(S/C(C(C)=O)=C(/C)O)s1 | -1.38
N#Cc1c(Cl)cccc1Oc1ccc(S(=O)(=O)NNc2c(Cl)cncc2Cl)cc1 | -0.05
CN(C)/C=N/S(=O)(=O)c1cc(C(F)(F)F)cc(C(F)(F)F)c1 | 1.1
Cc1nnsc1C(=O)Nc1cc(-c2ccccc2)nn1C | -1.22
O=C(O)CCSc1ccc2ccccc2c1 | -0.85
Nc1ccc(O)c(C(=O)O)c1 | 1.16
CCN(CC)CCNc1ncnc2c1sc1nc3c(cc12)COC(C)(C)C3 | 0.98
Oc1c(C(Nc2ccccc2Cl)c2ccccn2)ccc2cccnc12 (stereo not given) | 13.7
CC(c1ccccc1)c1nnc(N)s1 (stereo not given) | 0.97
COc1ccc(/C(O)=C2\C(=O)C(=O)N(CCN3CCOCC3)C2c2ccc(OC)cc2)cc1 (stereo not given) | 1.11
CCOc1ccc(/C=C/c2nc(-c3ccc(Cl)cc3)no2)cc1OCC | 3.09*
c1ccc(Oc2nc(-c3ccncc3)nc3ccccc23)cc1 | 0.72
CC1(C)SC(c2ccccc2)N[C@H]1C(=O)O (stereo not given in full) | 0.58
SMILES | Dicer inh
CCOC(=O)c1cc2ccccc2c(=O)s1 | 0.03
Fc1ccc(Nc2nc(-c3ccc(F)c(F)c3)cs2)c(F)c1 | 60.2*
O=C1CC(c2ccccc2)CC2=C1C(c1ccco1)n1ncnc1N2 (stereo not given) | 3.89*
Cc1cccc(-c2nc3n(n2)C(c2ccc(O)cc2)C2=C(CCCC2=O)N3)c1 (stereo not given) | 0.2
COc1ccc(CCN2C(=O)c3cccc4c(Sc5ccccn5)ccc(c34)C2=O)cc1OC | 0.87
CCS(=O)(=O)n1nc(-c2ccccc2)nc1N | 3.33*
CC(C)(C)C(=O)Nc1nnc(-c2ccc(Br)cc2)s1 | 1.28
Fc1ccccc1Nc1nc(-c2ccccn2)cs1 | 1.74
COc1ccc(-c2nn3c(Cc4ccccc4)nnc3s2)cc1 | -0.45
CCOc1ccc(-c2nn3c(COc4ccccc4)nnc3s2)cc1 | 1.99
Cc1cc(C(F)(F)F)cc(NNC(=O)c2ccc(Cl)cc2)n1 | 0.64
CSc1nc(CSc2ccc(Cl)cc2)nc(C2CC2)c1C#N | 6.88
CC(NC1=CC(=O)OC12CCCCC2)c1ccccc1 (stereo not given) | -1.36
CS(=O)c1sc(Cl)c2c1C(=O)CCC2 (stereo not given) | -1.42
O=[N+]([O-])c1ccsc1Oc1ccc(Cl)cc1Cl | 4.2*
Nc1ccc(Nc2ccc(N)cc2S(=O)(=O)O)cc1 | 43.7*
Cn1c(CSc2ccnc3cc(Cl)ccc23)nnc1SCC(=O)N1CCN(c2ccccc2)CC1 | 1.09
COC(=O)C(=O)/C=C(\O)c1ccc(Cl)cc1 | -1.75
O=C(COC(=O)c1ccccc1-c1ccccc1)c1ccccc1 | 2.07
CC(C)NC(=O)c1sc2ccccc2c1Cl | 0.57
COC(=O)CNC(=O)CS(=O)(=O)C(C)C | -0.88
Cc1ccc(C(=O)NC(Nc2ccc(F)cc2)(C(F)(F)F)C(F)(F)F)cc1 | 0.65
Cc1ccc(S(=O)(=O)Nc2cc(S(=O)(=O)c3ccc(C)cc3)c(O)c3ncccc23)cc1 | -1.26
C=CCNc1nc(SCc2ccc(Cl)cc2)nc2sc3c(c12)CCN(C)C3 | 0.24
COc1ccc(-c2nc(C#N)c(NCc3ccco3)o2)cc1 | -1.14
SMILES | Dicer inh
O=C(CSc1nc2ccccc2nc1N1CCOCC1)NCC1CCCO1 (stereo not given) | 3.05*
CCS(=O)(=O)Nc1cc2c(C(=O)O)c(C)n(S(=O)(=O)CC)c2cc1OC | -1.97
Cc1onc(-c2c(Cl)cccc2Cl)c1C(=O)Oc1cccc2cccnc12 | 1.14
NC(N)=NC(N)=Nc1cc(Cl)cc(Cl)c1 | -0.42
N/C(=N\O)c1cnccc1C(F)(F)F | 1.03
CSc1ccc(/C=C/c2nc(=O)c3ccccc3o2)cc1 | 1.19
CCOc1ccc(-c2cc(OC(=O)c3ccccc3F)c3c(C)oc(C)c3c(=O)c2)cc1 | 0.02
Cc1c(Cl)cccc1NC(=S)N1C(C)CCCC1C (stereo not given) | -0.76
COc1ccccc1NC(=O)Nc1nnc(COc2ccccc2F)s1 | 4.8*
Cc1nonc1NC(=O)N1CCOCC1 | 5.94*
CC(C(=O)NNC(=S)NCC1CC1)n1nnc(N2CCOCC2)n1 (stereo not given) | 3.88*
COc1ccc(-c2cc(C(F)(F)F)n3nc(-c4ccc(Cl)cc4)cc3n2)cc1 | -0.12
CSC(=Nc1cc(C(F)(F)F)cc(C(F)(F)F)c1)N1CCOCC1 | 2.62
CC(C)n1c(NCCO)nc2ccccc21 | -0.94
Cn1c(-c2ccccc2)cnc1NCc1cc(Br)ccc1F | 1.15
CCc1ccccc1NC(=S)NNS(=O)(=O)c1ccc(C)cc1 | 0.82
COC(=O)CCCCCCCC(=O)Nc1cc(C)on1 | -0.52
CCCOc1ccc(C2C(C(=O)OC)=C(C)NC3=C2C(=O)CC(C)(C)C3)cc1OC (stereo not given) | -0.06
O=C(Nc1ccc(F)cc1F)N1CCN(Cc2ccccc2)CC1 | 3.04*
CCOC(=O)c1cccc(C(=O)Oc2ccccc2)n1 | 6.22*
COc1ccc(C(=O)Nc2ccc(Oc3cccc(C(F)(F)F)c3)nc2)cc1OC | -0.45
Cn1cc([N+](=O)[O-])c(C(=O)Nc2ccc(Cl)cc2)n1 | 1.69
Cc1ccc2cccc(NS(=O)(=O)c3ccccc3)c2n1 | -0.4
Cn1c(=O)c2c(nc(NCCCn3ccnc3)n2Cc2cccc3ccccc23)n(C)c1=O | -0.49
Cc1ccc(C(=O)/C=C/Sc2ccccn2)cc1 | 0.72
SMILES | Dicer inh
CSc1nc(-c2ccccc2)nc(Sc2cccc(C(F)(F)F)c2)c1C#N | 26.3*
Cc1c(S(=O)(=O)Nc2ccc(Cl)c(Cl)c2)sc2ccc(Cl)cc12 | 1.87
CN(C)S(=O)(=O)n1cc(/C=C/c2noc(-c3ccccc3O)n2)c2ccccc21 | -0.79
Cc1nnc(N2C(=O)C(O)=C(C(=O)c3cccs3)C2c2ccc(C(C)C)cc2)s1 (stereo not given) | 0.33
CCn1c(/C=C/c2ccc3c(c2)OCO3)nc2ccccc2c1=O | 5.12*
O=[N+]([O-])c1cc(Cl)ccc1Sc1ccccn1 | 0.16
O=C(COc1ccc(Cl)cc1)N1CCN(Cc2ccc3c(c2)OCO3)CC1 | 0.41
O=S(=O)(NC1Cc2ccccc2C1)c1ccc(Br)s1 | -0.63
CCOc1ccc2nc(NC3=NCN(CCCN4CCOCC4)CN3)nc(C)c2c1 | 3.75*
